The text below walks through data of PubChem BioAssay AID624116 (National Center for Advancing Translational Sciences (NCATS), 2012).

This assay in a line: qHTS Assay for Rab9 Promoter Activators: Hit Validation Using Renilla Luciferase Read-Out for Rab9. In a few lines:
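Huh7 cells stably carrying promoter-luciferase reporter, exposed to compound for 24 h at 37 deg C. Luminescence read 10 min after adding luciferase detection reagent at room temperature.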
(In general: qHTS replaces the single test concentration by a dilution series.)

Records with an inconclusive call do not appear. Entries that show only a call come without a potency. Activity calls are given as the source filed them. Calls follow the shape of the dose curve; as a rule, active = well fitted activation curve with a large enough effect; inconclusive = small, poorly fitted or top-dose-only effect; inactive = no such curve, though single readings can be large or run the other way.
Potency is read from the fitted curve at half-maximal effect.

Regarding `Nc1nc(SCCO)[nH]c(=O)c1NC(=O)c1ccco1`, the Potency entry was “inactive”.
Take `CCOC(=O)CSc1nc2cc3c(cc2cc1C#N)OCO3`: the Potency entry is “inactive”.
On to `COc1ccc(C(c2nnnn2CCc2ccccc2)N2CCN(C3CCCC3)CC2)cc1` (stereo not drawn), for which the Potency is 13 µM (active).
As for `Cc1ccccc1NC(=O)CSc1ccc(-c2cccnc2)nn1`, the Potency result was “inactive”.
For the compound `CCC(=O)N1c2ccccc2NC2=C(C(=O)CCC2)C1c1ccc(N(C)C)cc1` (stereo not drawn), the Potency result was “inactive”.
As to `O=C(CCCN1C(=O)C(c2ccccc2)Oc2cccnc21)Nc1ccccc1Cl` (stereo not drawn), the Potency entry was “inactive”.
As for `CC(=O)NC(CCCN1C(=O)c2ccccc2C1=O)c1nnn(C)n1` (stereo not drawn), the Potency result is “inactive”.
Turning to `O=CN1CCN(C(=O)c2ccccc2Cl)CC1`, the Potency result was “inactive”.
For `Cc1ccc(C(=O)NC2CCN(CC(=O)Nc3c(C)cc(C)cc3C)CC2)cc1`, the Potency result is “inactive”.
On to `O=C(CCS(=O)(=O)c1ccccc1)Nc1ccc(-c2nc3ccccc3s2)cc1`, for which the Potency result was “inactive”.
Regarding `COc1ccc(-c2csc(Nc3ncccn3)n2)cc1C`, the Potency entry was “inactive”.
As to `Cc1ccc2nc(Nc3ccc(Cl)cc3)c3nncn3c2c1`, the Potency result is “inactive”.
`Cc1ccc(C2C3=C(CC(C)(C)CC3=O)N(CCN3CCOCC3)C3=C2C(=O)CC(C)(C)C3)cc1`: the Potency is 20.7 µM (active).
For `Cc1cc(C)c2c(N)c(C(=O)Nc3ccc([N+](=O)[O-])cc3)sc2n1` the value was “inactive”.
For `NC(=O)C(=O)NN=C1C2CC3CC(C2)CC1C3`, the Potency result was “inactive”.
As for `Cn1c(CCN2CCN(c3ccccc3)CC2)nc2cc(NC(=O)c3ccco3)ccc21`, the Potency entry was “inactive”.
In the case of `CCOC(=O)c1cc2sccc2n1CC(=O)N1CCCc2ccccc21`, the Potency entry was “inactive”.
Turning to `Cc1ccc(N=Cc2sc(O)c3ccccc23)c(C)c1`, the Potency result is “inactive”.
